Source: PubChem (National Center for Advancing Translational Sciences (NCATS))
PLK1 PBD inh: inhibitors of human PLK1 polo-box domain binding; P53350; actives 2.8% (n = 360,000); Potency, µM, without a hit: max response, negative = inhibition, actives largely listed as inhibitors; Plk1 PBD binding of FITC phosphopeptide, fluorescence polarization; further: series mostly up to about 57 µM; on the % scale 0 is the no-effect control and ±100 the full control effect; nearly all actives have a fitted effect of over 65% in size
Target sequence (P53350 whole entry, looked up, the tested form may be a part): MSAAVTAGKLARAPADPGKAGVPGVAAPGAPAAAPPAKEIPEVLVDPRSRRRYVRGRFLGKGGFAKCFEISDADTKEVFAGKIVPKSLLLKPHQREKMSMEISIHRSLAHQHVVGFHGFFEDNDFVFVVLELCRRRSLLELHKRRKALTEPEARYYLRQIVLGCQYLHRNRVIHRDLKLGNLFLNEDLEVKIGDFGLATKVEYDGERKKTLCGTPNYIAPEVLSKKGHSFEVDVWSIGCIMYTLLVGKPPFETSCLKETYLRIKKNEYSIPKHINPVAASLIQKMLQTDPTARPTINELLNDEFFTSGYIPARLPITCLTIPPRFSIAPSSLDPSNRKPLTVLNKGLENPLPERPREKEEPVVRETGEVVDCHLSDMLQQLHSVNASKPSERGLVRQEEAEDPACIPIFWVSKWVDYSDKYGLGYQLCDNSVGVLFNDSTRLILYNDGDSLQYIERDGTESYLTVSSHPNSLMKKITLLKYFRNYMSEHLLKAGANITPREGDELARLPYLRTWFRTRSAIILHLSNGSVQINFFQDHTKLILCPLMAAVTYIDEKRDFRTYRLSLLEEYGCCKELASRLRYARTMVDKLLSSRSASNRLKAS
VDR inhibitor: vitamin D3 receptor (human) inhibition | VDR-SRC2-3 peptide fluorescence polarization, 2 h | P11473 | actives 0.93% (n = 400,000) | Potency, µM, without a hit: max response, negative = inhibition, most hits filed as inhibitors; further: on the % scale 0 is the no-effect control and ±100 the full control effect
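The screen uses fluorescence polarization to detect compounds that interfere with recruitment of the SRC2-3 coactivator peptide to VDR; plates are read after 2 h at room temperature.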
Sfp PPTase inh: Sfp phosphopantetheinyl transferase inhibition | Q9F4F7 | Biochemical Sfp PPTase activity, qHTS | Potency, µM, inactives show largest response in the series, negative = inhibition, hits mostly inhibitors | actives 3.5% (n = 310,000) | AID 1490;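 further: the enzyme is Sfp with the accession as filed and its product quenches rhodamine fluorescence; 0% = enzyme reaction without inhibitor and -100% = no enzyme wells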
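Compounds were incubated with enzyme (final 15 nM) for 15 min at room temperature before substrate addition started the reaction. Fluorescence at 525 nm excitation, 598 nm emission was recorded immediately and after 30 minutes.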
ALOX12 inh: inhibitors of human 12S-lipoxygenase ALOX12. purified 12hLO, xylenol orange hydroperoxide absorbance. Potency, µM (doses to about 108 µM), for inactives: at the top dose activity change, negative = inhibition, usual class: inhibitors. actives 1.1% (n = 580,000). AID 1671190; further: on the % scale 0 is the no-effect control and ±100 the full control effect
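Hydroperoxide product was detected by ferrous iron/xylenol orange as the 573 to 405 nm absorbance ratio. Arachidonic acid at 40 uM (final) was turned over for 30 min at room temperature by 150 nM human 12hLO, pH 7.0 Hepes buffer, after 15 min compound preincubation.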
VDR confirm: confirmation of human vitamin D receptor inhibitors. shares compounds with VDR inhibitor. VDR-coactivator inhibition assay, qHTS confirmation. Potency, µM, usual class: inhibitors. actives 89% (n = 840). AID 602199
VDR FP: VDR (human) coactivator binding inhibition, fluorescein polarization. VDR-coactivator binding, fluorescein fluorescence polarization. Potency, µM (doses to about 57.1 µM), for the others: at the highest dose activity change, negative = inhibition, actives largely listed as inhibitors. AID 602200. shares compounds with VDR inhibitor. actives 48% (n = 840)
VDR bla reporter: VDR (human) inhibition, cell-based beta-lactamase validation | Potency, µM (highest dose often 46.1 µM), for inactives: at the top dose activity change, negative = inhibition, most hits filed as inhibitors | VDR beta-lactamase reporter cells, FRET ratio; cells co-treated with VDR agonist LG190178 | actives 23% (n = 840) | shares compounds with VDR inhibitor | AID 602202; further: on the % scale 0 is the no-effect control and ±100 the full control effect
VDR cytotox: cell toxicity, VDR inhibitor hit counter-screen; shares compounds with VDR inhibitor; cytotoxicity counter-screen, cell viability, qHTS; Potency, µM (top dose mostly 48.3 µM), for the others: at the top dose activity change, negative = cytotoxicity, most hits filed as cytotoxic; actives 18% (n = 840); AID 602204;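 further: plate controls were DMSO for no effect and high-concentration cycloheximide for full effect; nearly all actives have a fitted effect of over 75% in size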
* marks the source's active call; other numbers are inactive results; ? = inconclusive; . = no result shown; [ ] = another dose, or the depositor's remark. Compounds with a hit are over-represented: about 4.2% of the library has one in this group of screens. The call rests on the fitted dose curve; in most records, active means well fitted curve in the direction sought with a large enough effect; inconclusive means small, poorly fitted or top-dose-only effect, or another doubt; inactive means no such curve, though single readings can be large; an effect the other way counts as inactive or inconclusive. Potency means the concentration at half of the fitted maximal effect.

SMILES	PLK1 PBD inh	VDR inhibitor	Sfp PPTase inh	ALOX12 inh	VDR confirm	VDR FP	VDR bla reporter	VDR cytotox
O=S1OC(c2ccccc2)c2cc(Cl)ccc21 (stereo not given)	?	22µM*	.	0%	3.2*	3.5µM*	3%	22%
Oc1cccc(CN2CCCCC2)c1	-5%	-5%	0%	.	.	.	.	.
COc1ccc(C(=O)CSc2nc(C)cc(C)c2C(=O)Nc2ccccc2C)cc1	.	7%	.	?	.	.	.	.
COc1ccc(-c2sc3ccc(N4CCOCC4)cc3c2C#CC2(O)CCCCC2)cc1	-2%	-23%	.	-15%	.	.	.	.
Nc1c(C(=O)N2CCCCC2)sc(=S)n1-c1ccccc1	3µM*	?	-84%	?	7.1*	7.1µM*	-8%	1%
O=c1[nH]c(/C=C/c2ccc(Cl)cc2Cl)c([N+](=O)[O-])c(=O)[nH]1	-15%	18µM*	15%	?	4.7*	?	-16%	21%
CC(C)C(=O)Nc1ccc(N(C)C)cc1	.	.	.	-36%	.	.	.	.
Cc1nnc(Sc2cc(NCCCO)c([N+](=O)[O-])c3nonc23)s1	5.3µM*	45µM*	3.2µM*	?	13*	11µM*	?	?
CCOc1ccc(C(=O)CC(C(=O)O)N2CCCCC2)cc1 (stereo not given)	?	40µM*	.	.	24*	?	11%	-1%
COC(=O)c1n[nH]nc1-c1ccccc1	-4%	-16%	6%	-19%	.	.	.	.
O=C(Nc1cc(S(=O)(=O)N2CCOCC2)ccc1N1CCCC1)c1ccc(Cl)cc1	7.5µM*	?	.	25µM*	13*	7.9µM*	-16%	?
C=CCOc1cccc(C(=O)/C=C2/C(=O)Nc3ccccc32)c1	?	?	56µM*	?	8.4*	8.9µM*	?	?
Cc1ccc(C2=NOC(=O)/C2=C\c2ccccc2)cc1	3.4µM*	32µM*	.	?	7.5*	?	0%	30%
COc1ccc(OC)c(NC(=O)c2nc(S(=O)(=O)Cc3ccccc3)ncc2Cl)c1	?	10µM*	-5%	-2%	12*	?	8.2µM*	8.2µM*
O=C(NC1(O)C(=O)c2ccccc2C1=O)c1ccc(C(F)(F)F)cc1	-16%	1.8µM*	-7%	?	4.7*	?	22%	11%
CSc1ccccc1NC(=O)c1ccccc1	-8%	11%	21%	-8%	.	.	.	.
COc1ccc(/C=C/C(=O)c2ccc(C)c([N+](=O)[O-])c2)cc1O	-25%	35µM*	79µM*	?	11*	7.9µM*	?	?
COc1cccc(C(=O)NN2CC(O)=C(c3nc4ccccc4n3C)C2=N)c1	.	.	4%	.	.	.	.	.
O=C(O)CSc1cc(NS(=O)(=O)c2ccc(Br)cc2)c2ccccc2c1O	4.7µM*	16µM*	40µM*	?	4.2*	18µM*	-28%	?
Cc1cc(=O)cc(C)n1C	.	.	.	-6%	.	.	.	.
S=c1[nH]nc(-c2ccc(Cl)cc2)n1-c1ccc2c(c1)OCCO2	-11%	-9%	?	?	.	.	.	.
COc1cc(=O)n2c(c1C(=O)Nc1ccc(C)cc1)CCCC2	.	.	.	32%	.	.	.	.
O=c1[nH]c(/C=C/c2ccccc2)c([N+](=O)[O-])c(=O)[nH]1	-21%	22µM*	0%	-5%	24*	?	2%	26%
CCN(c1ccccc1)S(=O)(=O)c1nnc(NC(=O)c2ccccc2)s1	.	-2%	.	0%	.	.	.	.
COc1ccc([C@H]2C[C@@H](O)[C@@H](O)[C@@H]2NC(=O)C(C)C)cc1	.	.	.	46%[176 µM]	.	.	.	.
SMILES	PLK1 PBD inh	VDR inhibitor	Sfp PPTase inh	ALOX12 inh	VDR confirm	VDR FP	VDR bla reporter	VDR cytotox
Cc1nnc(Sc2cc(NCCO)c([N+](=O)[O-])c3nonc23)s1	2.4µM*	22µM*	6.3µM*	?	4.2*	?	?	?
Nc1ncnc2c1nc(-c1ccccc1)n2C1OC(CO)C(O)C1O (stereo not given)	-13%	.	.	?	.	.	.	.
O=C(/C=C/c1ccncc1)c1ccc2c(c1)OCCO2	-24%	28µM*	-26%	?	27*	?	1%	-7%
Cc1nc2ccc(N=NN(C)C)cc2[nH]1	-12%	50µM*	?	?	21*	?	7%	?
Cc1cccc(C)c1OCCCCn1cnc2ccccc2c1=O	-4%	5%	-2%	1%	.	.	.	.
Cc1ccc(C(C2=C(O)CC(C)(C)CC2=O)C2C(=O)CC(C)(C)CC2=O)s1 (stereo not given)	4.7µM*	50µM*	35µM*	?	11*	7.9µM*	22%	?
C=CS(=O)(=O)c1c2cc(OC)ccc2nc2ccc(OC)cc12	2.7µM*	50µM*	.	-27%	24*	14µM*	?	?
CN(C)c1ccc(-n2cccc2/C=C/[N+](=O)[O-])cc1	-26%	35µM*	?	?	13*	8.9µM*	?	?
Cc1cccc(CS(=O)(=O)c2ncc(Cl)c(C(=O)NCc3ccccc3)n2)c1	?	16µM*	?	-9%	4.7*	7.9µM*	15µM*	23µM*
Cc1cc2nc(CCl)cc(=O)n2[nH]1	4%	23%	-8%	-11%	.	.	.	.
COc1ccc(C(=O)/C=C/Sc2nc3ccccc3o2)cc1	0.75µM*	18µM*	1%	?	6*	3.2µM*	21µM*	21µM*
N#CCCn1c(=S)[nH]c2ccccc21	?	3%	-27%	?	.	.	.	.
CCCCCCCCCCCCNC(=O)c1cccs1	.	.	.	-2%	.	.	.	.
O=C(c1cc2c(s1)-c1ccccc1OC2)N1CCN(c2ccc(F)cc2)CC1	.	-10%	.	-14%	.	.	.	.
COc1ccc(N2C(=O)C(Cl)=C(Oc3cccc(OC)c3)C2=O)cc1	1.9µM*	28µM*	8.9µM*	.	3.2*	2.8µM*	5.8µM*	12µM*
O=C(O)COc1ccccc1C(Nc1cccnc1)c1cc(Cl)c2cccnc2c1O (stereo not given)	1.2µM*	22µM*	22µM*	.	13*	?	10%	21%
